Screening data as filed in PubChem.
HT1080NT lethal – qHTS for induction of synthetic lethality in tumor cells producing 2HG: qHTS for the HT-1080-NT fibrosarcoma cell line; HT-1080-NT fibrosarcoma viability, CellTiter-Glo ATP luminescence, 48 h; Potency, µM (doses to about 46.1 µM), for inactives: top-dose activity, negative = less viability, hits mostly cytotoxic; 360,000 compounds, 1.6% hits; AID 686970, 2013;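 also: NT is the 2HG producing partner of a matched IDH1 knockdown line; potency is read from the fitted curve at half-maximal effect; 0% = DMSO-treated cells and -100% = media-only wells without cells; nearly all actives have a fitted effect of over 55% in size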
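A 48-hour cytotoxicity screen used HT-1080-NT cells plated 2 hours before compound delivery. ATP-based CellTiter-Glo luminescence measured viability, normalized to DMSO and no-cell controls.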
DT40 TDP1 no CPT – qHTS for Inhibitors of human tyrosyl-DNA phosphodiesterase 1 (TDP1): qHTS in cells in absence of CPT; DT40 Tdp1-/- hTDP1 cells, no CPT, ATP luminescence, 48 h; Potency, µM (top dose mostly 46.2 µM), inactives show at the top dose activity change, negative = growth inhibition, actives largely listed as inhibitors; 420,000 compounds, 15% hits; AID 686978, 2013; also: potency is read from the fitted curve at half-maximal effect; nearly all actives have a fitted effect of over 55% in size
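Readout: luminescence from CellTiter-Glo after 30 min in the dark at RT. Cells: DT40 Tdp1-/- with stable hTDP1, 400/well. Exposure: compounds alone, ≥48 hr, 37 °C.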
IL-1B inflam inh – qHTS for Inhibitors of Inflammasome Signaling: IL-1-beta AlphaLISA Primary Screen. THP-1 LPS/ATP IL-1B secretion, AlphaLISA, 16 h; hits give low values. activity change, % at 57.5 µM. 360,000 compounds, 4.7% hits. AID 743279, 2014; in the data active = activity change below about -50%; inconclusive = mostly about -30% to -49%
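THP-1 cells pretreated 1 hr with compounds (up to 57.5 uM final), then stimulated with LPS (250 ng/mL final) plus ATP (1.25 mM final); secreted IL-1B measured by AlphaLISA after 16 hr, decreased signal indicating inhibition.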
HT1080 IDH1KD tx – qHTS for induction of synthetic lethality in tumor cells producing 2HG: qHTS for the HT-1080-IDH1KD cell line | HT-1080 IDH1 knockdown viability, ATP luminescence, 48 h | Potency, µM (series often up to 46.1 µM), inactives show at the highest dose activity, negative = toxicity, actives largely listed as cytotoxic | 360,000 compounds, 2% hits;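 also: potency is read from the fitted curve at half-maximal effect; 0% = DMSO wells and -100% = cell-free medium wells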
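Knockdown cells (IDH1KD HT-1080) received compounds 2 h after plating at 750 cells/well and were kept 48 h at 37 °C in 5% FBS RPMI. A CellTiter-Glo luminescence read gave % activity for curve fitting.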
DT40 TDP1 CPT – qHTS for Inhibitors of human tyrosyl-DNA phosphodiesterase 1 (TDP1): qHTS in cells in presence of CPT | chicken DT40 Tdp1-/-;hTDP1 cells + 20 nM CPT, ATP luminescence, 48 h | Potency, µM (series often up to 46.2 µM), inactives show at the top dose activity change, negative = growth inhibition, most hits filed as inhibitors | 420,000 compounds, 12% hits; also: potency is read from the fitted curve at half-maximal effect; nearly all actives have a fitted effect of over 55% in size
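Chicken DT40 Tdp1-/- cells complemented with human TDP1, 400 cells/well, exposed to compounds plus 20 nM camptothecin for at least 48 h at 37 C; viability read as ATP content by CellTiter-Glo luminescence.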
An asterisk follows results filed as active; i = inactive; ? = inconclusive; . = no result given; [ ] = remark or other dose. This is a sample that favours compounds with a hit; in the whole collection about 19% have one here. Unless noted, calls follow the shape of the dose curve; as a rule, active = well fitted curve in the direction sought with a large enough effect; inconclusive = small, poorly fitted or top-dose-only effect, or another doubt; inactive = no such curve, though single readings can be large; an effect the other way counts as inactive or inconclusive. Unless noted, % is scaled to controls: 0 for no effect and ±100 for the full control effect.

SMILES | HT1080NT lethal | DT40 TDP1 no CPT | IL-1B inflam inh | HT1080 IDH1KD tx | DT40 TDP1 CPT
COc1ccc2[nH]c3c(c2c1)CCN1C(=O)C(CC(=O)NCc2cccc(C(F)(F)F)c2)C[C@H](C(=O)N2CCCCC2)[C@@]31CCc1ccccc1 (some centres undefined) | 2.2% | ? | ? | -0.2% | 16.4µM*
C[C@@H]1CCCCO[C@H](CN(C)Cc2ccc(C(F)(F)F)cc2)[C@H](C)CN([C@@H](C)CO)C(=O)c2cc(NC(=O)Cc3ccccc3)ccc2O1 | 16.4µM* | 14.6µM* | -13.7 | 18.4µM* | 11.6µM*
O=[N+]([O-])c1ccc(Nc2nc(NCCN3CCOCC3)nc(Nc3ccc(I)cc3)n2)cc1 | . | 4.47µM* | . | . | 7.08µM*
COc1ccc(-c2cc(-c3nnc(COC(=O)C4CC4)o3)c3ccccc3n2)cc1OC | -10.4% | 9.2µM* | 9.8 | 1.4% | ?
Cc1ccc2oc(=O)n(Cc3ccccc3OC(C)C)c2c1 | 5.5% | 14.6µM* | 28.1 | -2.9% | ?
Cc1cc(=O)oc2c(C)c(OCC(=O)NC3CCN(Cc4ccccc4)CC3)ccc12 | 0.2% | ? | ? | -4.2% | ?
Cc1cc(C)c(S(=O)(=O)NCc2ccc3c(c2)CCN3C(=O)c2ccccc2)c(C)c1 | . | 10.3µM* | . | . | 14.6µM*
COc1ccccc1NC(=O)N1CCN(c2ccc(F)cc2)CC1 | 16.4% | -27.8% | ? | 1.6% | -14.0%
CSc1ccc(OC2(C)CCN(Cc3cc4ccccc4o3)C2)cc1 (centres undefined) | 1.3% | -25.0% | 17.8 | 3.0% | -22.6%
Cc1noc(C)c1S(=O)(=O)N(CC(=O)NC1CCC(C)CC1)c1ccc(C(C)C)cc1 (centres undefined) | 4.8% | -12.1% | 0.0 | 5.6% | ?
COc1ccc(CN2C(=O)C(CC(=O)NCCCCc3ccccc3)CC(C(=O)N3CCCCCC3)=C2C)cc1 (centres undefined) | -2.5% | 20.9µM* | . | -6.2% | 20.9µM*
C/C(=N\NC(=O)c1ccc(NS(=O)(=O)c2cccs2)cc1)c1cccs1 | 2.3% | -14.9% | -52.3* | 1.9% | 18.0%
Cc1ccc(Cl)cc1-n1c(SCC(=O)NCCC2=CCCCC2)nc2n[nH]c(C)c2c1=N | ? | -23.1% | 0.0 | ? | ?
Cc1c(C(=O)OC(C)C)sc(NC(=O)C2c3ccccc3Oc3ccccc32)c1C(=O)OC(C)C | . | 23.1µM* | . | . | 23.1µM*
CCn1c(CNC(=O)c2ccccc2F)nnc1SCC(=O)NC1CCCCC1C (centres undefined) | -0.8% | 13.4% | 3.2 | 2.3% | -6.9%
COc1ccccc1N1CCN(C(=O)Cn2c(=O)oc3cc(S(=O)(=O)N4CCCC4)ccc32)CC1 | -0.2% | ? | -11.0 | -3.8% | ?
CN(C(=O)C1CCCCN1S(=O)(=O)c1ccccc1)c1ccccc1 (centres undefined) | -2.2% | ? | 11.5 | 5.9% | ?
CCc1cccc(C)c1NC(=O)c1ccc2nc(N3CCOCC3)sc2c1 | -1.7% | -15.7% | -2.2 | 4.1% | -16.9%
O=C(COC(=O)c1cc(Cl)ccc1O)NC(=O)NCc1ccccc1 | 0.4%[9.24 µM] | 17.6% | -5.8 | 5.8% | -14.3%
O=C(NC(=S)NCCN1CCOCC1)c1ccc(F)cc1 | 2.5% | -19.3% | i | -0.7% | -13.2%
O=[N+]([O-])c1ccc(C[n+]2ccc(Cc3ccccc3)cc2)cc1 | ? | 10.3µM* | -4.0 | -24.7% | 18.4µM*
CCC(=O)Nc1cc(-c2cn3cccnc3n2)ccc1OC | . | 4.3% | . | . | -11.7%
CCCN(C(=O)c1ccc(S(=O)(=O)N2CCCC2)cc1)C1CCS(=O)(=O)C1 (centres undefined) | -3.0% | 12.1% | -3.2 | -10.0% | -1.1%
c1ccc(-[n+]2nc(Nc3cccc4ccccc34)sc2-c2c3ccccc3cc3ccccc23)cc1 | 3.66µM* | 14.6µM* | -9.0 | 8.2µM* | ?
Cc1ccc(S(=O)(=O)N(C)C)cc1NC(=O)C1CCCCC1 | 23.9% | -12.6% | 33.5 | 16.7% | -0.8%
